C diff growth = C. difficile growth inhibitors, primary screen, HTS. Clostridium difficile clinical isolate growth, OD600, 24 h; stronger effect = lower value. growth activity, negative = inhibition, % at 16 µg/mL (by protocol). actives 0.25% (n = 86,000). AID 1259249, 2017;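 active means mean growth activity at or below -80% and every replicate also at or below -80%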;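 further: 0% = DMSO wells and -100% = levofloxacin 16 µg/mL wells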
Pf Dd2 growth = P. falciparum Dd2 growth inhibitors, primary screen, SYBR Green fluorescence, single dose replicates | actives 2.3% (n = 94,000) | AID 1159554, 2015 | 72 h; stronger effect = lower value | activity change, % at 10 µM; in the data active means activity change below about -80%
* marks the source's active call; other numbers are inactive results; / = no result shown; ! = a repeat was not active. Hits are enriched below; roughly 2.3% of the tested compounds scored in any of these assays.

SMILES	C diff growth	Pf Dd2 growth
CN(C)CC#Cc1ccc([C@@H]2[C@H]3CN(C(=O)Nc4cc(F)ccc4F)CCCCN3[C@H]2CO)cc1	6	7
CCC(=O)N1CCC2(CC1)CN(S(=O)(=O)c1ccccc1)[C@H](CO)c1[nH]c3cc(OC)ccc3c12	-13	-86*
COc1ccc2c3c(n(C)c2c1)[C@H](CO)N(C(=O)Nc1ccccc1F)CC31CCN(C(=O)c2ccccc2)CC1	1	-76
O=C(Nc1ccccc1F)N1CCCCN2[C@H](CO)[C@H](c3ccc(C#Cc4ccccc4)cc3)[C@@H]2C1	-2	-89*
Cc1noc(C)c1NC(=O)N[C@@H]1CC[C@H](CC(=O)NCCCN(C)C)O[C@H]1CO	/	4
C[C@@H]1CN([C@@H](C)CO)S(=O)(=O)c2ccc(C#CC3CCCC3)cc2O[C@@H]1CN(C)C(=O)Cc1ccncc1	-1	-32
C[C@H]1CN([C@@H](C)CO)C(=O)c2cc(NC(=O)CCCCCC(=O)Nc3ccccc3N)ccc2O[C@H]1CN(C)Cc1ccc(Cl)c(Cl)c1	/	-17
CO[C@@H]1CN(C)C(=O)c2cc(NC(=O)Nc3ccc(F)cc3)ccc2OC[C@H](C)NC[C@H]1C	1	-8
COc1cccc(NC(=O)N2C[C@@H](O)COC[C@@H]3O[C@H](CC(=O)NCc4ccccc4F)CC[C@H]32)c1	10	9
O=C([C@@H]1[C@@H](CO)[C@@H]2Cn3c(ccc(C4=CCCCC4)c3=O)[C@@H]2N1Cc1nccs1)N1CCOCC1	0	10
C[C@H](CO)N1C[C@H](C)[C@@H](CN(C)Cc2cccc(F)c2)Oc2ncc(-c3cccc(F)c3)cc2C1=O	-7	-2
C[C@H]1CCCCO[C@H](CN(C)S(=O)(=O)c2ccc(Cl)cc2)[C@@H](C)CN([C@@H](C)CO)C(=O)c2cc(NC(=O)C3CCCCC3)ccc2O1	0	-85*
CC(C)NC(=O)N1[C@H](CN(C)C(=O)c2ccccc2)[C@@H](c2ccccc2)[C@@H]1CO	1	12
COc1ccc2c3c(n(C)c2c1)[C@H](CO)N(C(=O)C1CC1)CC31CCN(C(=O)CN(C)C)CC1	-3	-78
COc1ccc(S(=O)(=O)N(C)C[C@H]2Oc3ccc(NS(=O)(=O)c4cccs4)cc3C(=O)N([C@@H](C)CO)C[C@@H]2C)cc1	3	-36
Cc1ccc(S(=O)(=O)N(C)C[C@H]2OCCCC[C@@H](C)Oc3ccc(NC(=O)C4CCCCC4)cc3C(=O)N([C@@H](C)CO)C[C@H]2C)cc1	-4	-57
C[C@@H]1CN([C@@H](C)CO)C(=O)c2cccc(NS(=O)(=O)c3cccs3)c2O[C@H]1CN(C)C(=O)Nc1ccccc1	/	-14
CN1c2ccc(C#Cc3ccc(F)cc3)cc2[C@H]2[C@H](CCN2S(=O)(=O)c2ccccc2F)[C@@H]1CO	-6	-9
CO[C@@H]1CN(C)C(=O)c2ccc(NC(C)=O)cc2OC[C@@H](C)NC[C@@H]1C	2	-13
C[C@H](CO)N1C[C@H](C)[C@@H](CN(C)Cc2ccccc2)OCCCC[C@H](C)Oc2ccc(NC(=O)Nc3ccc(C(F)(F)F)cc3)cc2C1=O	20	-39
O=C(C1CCCC1)N1C[C@@H]2N[C@H](C1)C2c1ccc(-c2ccncc2)cc1 (stereo partly drawn)	-2	-1
C[C@H]1CN([C@@H](C)CO)C(=O)c2cccc(NC(=O)CCCCCC(=O)Nc3ccccc3N)c2O[C@H]1CN(C)Cc1ccc(Oc2ccccc2)cc1	10	-90*
C[C@@H]1CN([C@H](C)CO)C(=O)c2cc(NC(=O)c3ccccc3)ccc2O[C@@H](C)CCCCO[C@@H]1CN(C)S(=O)(=O)c1ccc(F)cc1	5	-85*
COc1ccc(CN(C)C[C@@H]2Oc3ccc(NC(=O)CCC(F)(F)F)cc3C(=O)N([C@H](C)CO)C[C@H]2C)cc1	-1	-1
COc1ccc(CN(C)C[C@@H]2OCCCC[C@H](C)Oc3ccc(NS(=O)(=O)c4ccccc4)cc3C(=O)N([C@@H](C)CO)C[C@@H]2C)cc1	1	-72
SMILES	C diff growth	Pf Dd2 growth
C[C@@H]1CCCCO[C@H](CN(C)CC2CCCCC2)[C@H](C)CN([C@@H](C)CO)C(=O)c2cc(NC(=O)Nc3ccc(C(F)(F)F)cc3)ccc2O1	-103*	-87*
COc1ccc2c3c([nH]c2c1)[C@@H](CO)N(Cc1ccncc1)CC31CN(S(C)(=O)=O)C1	/	30
O=C(c1ccc(F)cc1)N1CC[C@@H]2[C@H](CO)Nc3ccc(C#Cc4ccc(F)cc4)cc3[C@@H]21	8	-57
C[C@H](CO)N1C[C@H](C)[C@H](CN(C)S(=O)(=O)c2cn(C)cn2)Oc2ccc(NC(=O)Nc3cccc4ccccc34)cc2CC1=O	-1	14
C[C@H]1CCCCO[C@H](CN(C)C(=O)Nc2cccc3ccccc23)[C@@H](C)CN([C@@H](C)CO)C(=O)c2cc(NC(=O)NC3CCCCC3)ccc2O1	-6	-18
CS(=O)(=O)Nc1ccc2c(c1)[C@H]1C[C@H](CC(=O)NCc3ccc(-c4ccccc4)cc3)O[C@@H](CO)[C@H]1O2	-2	-7
C[C@H](CO)N1C[C@H](C)[C@@H](CN(C)C(=O)Nc2ccc(C(F)(F)F)cc2)Oc2c(NC(=O)CCCCCC(=O)Nc3ccccc3N)cccc2C1=O	8	-84*
COc1ccc(S(=O)(=O)N(C)C[C@H]2OCCCC[C@H](C)Oc3ccc(NC(=O)Cc4ccccc4)cc3C(=O)N([C@H](C)CO)C[C@H]2C)cc1	7	-84*
COc1cccc(C#Cc2ccc([C@H]3[C@@H](CO)N4C(=O)CN(C(=O)c5ccccc5)C[C@H]34)cc2)c1	1	-89*
CO[C@H]1CN(C)C(=O)c2ccc(NC(=O)Nc3ccc(C(F)(F)F)cc3)cc2OC[C@@H](C)NC[C@@H]1C	/	-76
CCCC#Cc1cnc2c(c1)C(=O)N([C@H](C)CO)C[C@@H](C)[C@@H](CN(C)C(=O)Nc1cccc(F)c1)O2	14	-36
C[C@@H]1CN([C@H](C)CO)C(=O)c2cccc(NC(=O)CCCCCC(=O)Nc3ccccc3N)c2O[C@@H]1CN(C)Cc1ccncc1	3	31
COCCNC(=O)C[C@H]1C[C@H]2c3cc(N(C)C)ccc3O[C@H]2[C@@H](CO)O1	0	8
COc1ccc(NC(=O)N2CCCCN3[C@@H](CO)[C@@H](c4ccc(C#Cc5ccccc5)cc4)[C@@H]3C2)cc1	-97*	-37
CN1c2ccc(-c3cccc(C#N)c3)cc2[C@H]2[C@H](CCN2S(=O)(=O)c2ccccc2F)[C@H]1CO	-2	-95*
C[C@H]1CN([C@@H](C)CO)C(=O)CCCn2cc(nn2)CO[C@H]1CN(C)Cc1ccc2c(c1)OCO2	-1	6
CN(C)C(=O)c1ccc(-c2cccc(-c3nc(C(=O)NC4CCCCC4)cc4c3[C@@H](CCO)N([S@](=O)C(C)(C)C)C4)c2)cc1	/	-74
COc1ccc(NC(=O)N2CCCCN3[C@H](CO)[C@H](c4ccc(C#CCC(C)C)cc4)[C@@H]3C2)cc1	-12	-90*
O=C(C[C@H]1CC[C@@H]2[C@H](COC[C@@H](O)CN2Cc2ccc3c(c2)OCO3)O1)N1CCCCC1	2	/
CCCNC(=O)C[C@@H]1CC[C@H]2[C@@H](COC[C@@H](O)CN2C(=O)Nc2ccc(Cl)c(Cl)c2)O1	-103*!	-8
